# Screening data: PubChem, National Center for Advancing Translational Sciences (NCATS)
# SMN2 splice up = enhancers of SMN2 splice variant expression; HEK293 SMN2-luciferase splicing reporter, luminescence, 30-36 h; Potency, µM (series often up to 46.1 µM), inactives show top-dose activity change, positive = activation, actives largely listed as activators; 210,000 tested, 2.8% active; note: % of control where 0% means no effect; nearly all actives have a fitted effect of over 55% in size
#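 HEK293 cells carry an SMN2 […]–luciferase reporter in which exon 7 inclusion puts luciferase in frame. Cells were plated 10-12 h before compound addition, then incubated 30-36 h at 37C. ONE-Glo luminescence was read; sodium butyrate at 4.5 mM final served as control.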
# Luc counter = counter-screen: inhibitors of Kinase-Glo firefly luciferase; 200,000 tested, 0.28% active; Potency, µM (top dose mostly 38.3 µM), for the others: top-dose activity change, negative = inhibition, hits mostly inhibitors; AID 1379; Q27757; Kinase-Glo luciferase, ATP luminescence, 8 min; note: % is set by controls: 0 for no effect and ±100 for the full control effect; nearly all actives have a fitted effect of over 60% in size
#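 Luminescence was the read-out, taken after 8-minute incubation at ambient temperature. Luciferase turned over luciferin with 10 uM ATP in imidazole pH 7.2 buffer containing KCl, MgCl2, Tween 20 and BSA.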
# FLuc modulator = inhibits or activates purified firefly luciferase, miR-21 counter-screen | P08659 | purified FLuc, Km substrates, luminescence inhibition | Potency, µM (highest dose often 57.5 µM), for the others: top-dose activity change, negative = inhibition, most hits filed as inhibitors | 360,000 tested, 6.9% active | AID 588342;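 note: plate controls were vehicle for no effect and reference inhibitor for full effect; nearly all actives have a fitted effect of over 55% in size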
# Target sequence (P08659 whole entry, looked up): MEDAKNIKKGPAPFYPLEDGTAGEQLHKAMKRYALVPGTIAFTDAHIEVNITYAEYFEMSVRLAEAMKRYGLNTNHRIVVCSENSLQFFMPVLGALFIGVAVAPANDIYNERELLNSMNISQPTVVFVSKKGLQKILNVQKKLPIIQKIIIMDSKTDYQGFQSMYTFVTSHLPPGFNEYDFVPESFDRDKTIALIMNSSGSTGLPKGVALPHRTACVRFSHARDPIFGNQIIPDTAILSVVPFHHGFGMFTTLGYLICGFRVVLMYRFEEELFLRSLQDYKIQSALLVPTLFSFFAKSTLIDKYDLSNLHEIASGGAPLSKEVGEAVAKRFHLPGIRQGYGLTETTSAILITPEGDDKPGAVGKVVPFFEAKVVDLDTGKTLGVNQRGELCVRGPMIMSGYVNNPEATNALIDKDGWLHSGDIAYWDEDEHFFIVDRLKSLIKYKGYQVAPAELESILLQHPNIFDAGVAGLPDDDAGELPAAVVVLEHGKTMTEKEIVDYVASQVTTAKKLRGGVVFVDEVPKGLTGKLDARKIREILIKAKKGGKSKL
#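 Biochemical qHTS of compounds, final roughly 60 µM downward over six points, against 10 nM purified firefly luciferase using Km concentrations of substrates (10 uM D-luciferin, 10 uM ATP) in Tris acetate pH 7.5 buffer; luminescence output.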
# NPC1 promoter act = NPC1 promoter activation | Huh7 NPC1 promoter luciferase reporter, 24 h | Potency, µM (series often up to 9.22 µM), for inactives: top-dose activation, actives largely listed as activators | 320,000 tested, 2.4% active | AID 485313; note: % of control where 0% means no effect; nearly all actives have a fitted effect of over 60% in size
#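 Cells: Huh7 expressing luciferase under the NPC1 promoter, 1500/well. Seeded 2 h, compound added, incubated 24 h at 37 °C. Luciferase reagent, 10 min ambient, then luminescence.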
# Rab9 prom act = Rab9 promoter activation | Potency, µM (top dose mostly 9.22 µM), without a hit: top-dose activation, negative = inhibition, most hits filed as activators | AID 485297 | Huh7 Rab9 promoter-luciferase reporter, luminescence, 24 h | 320,000 tested, 2.8% active; note: % of control where 0% means no effect; nearly all actives have a fitted effect of over 60% in size
#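 Luminescence from Amplite-detected luciferase (10 minutes, ambient) reports Rab9 promoter activation. Before that, stable Rab9-luciferase Huh7 cells (1500/well, reduced-serum OP-MEM I plus 10% FBS) were exposed to compound for 24 hours at 37C.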
# ELG1 genotoxic = genotoxicity induction in ELG1-luciferase HEK293T cells | HEK293T ELG1-luciferase reporter, luminescence, 16 h | Potency, µM (titrated, usually from 46 µM), without a hit: at the highest dose activity change, positive = activation, most hits filed as activators | 330,000 tested, 1.3% active | AID 504466; note: % of control where 0% means no effect; nearly all actives have a fitted effect of over 60% in size
#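 Screening used a luciferase reporter fused to human ELG1 in HEK293T cells. Luminescence was read on a CCD plate imager after 16 hr exposure and 30 min ONE-Glo incubation.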
# Active calls of the source: *; ? = inconclusive; / = no result shown; [ ] = remark or other dose. The list is not random: actives were taken first. Their share in the collection is about 7.5%. Calls come from the whole dose curve; as a rule, active = well fitted curve in the direction sought with a large enough effect; inconclusive = small, poorly fitted or top-dose-only effect, or another doubt; inactive = no such curve, though single readings can be large; an effect the other way counts as inactive or inconclusive. Potency is the fitted concentration of half-maximal effect.
SMILES,SMN2 splice up,Luc counter,FLuc modulator,NPC1 promoter act,Rab9 prom act,ELG1 genotoxic
CN(C)/C=N/C(=S)Nc1cc(Cl)cc(Cl)c1,0%,2%,2%,-1%,-3%[1.84 µM],-1%
COCC(=O)Nc1c(C(=O)Nc2ccc(C)cc2)oc2ccccc12,7.9µM*,/,-8%,/,/,/
O=c1[nH]c(N/N=C\c2ccc(F)cc2)nc2ccccc12,10µM*,-5%,4.8µM*,?,1.3µM*,?
COCCNC(=O)c1cccc(-n2c(C)nc3cccnc32)c1,/,/,0%,/,/,/
O=C(/C=C/Nc1ccccc1C(=O)O)c1cccs1,11µM*,-15%,3.4µM*,1.4µM*,1µM*,16µM*
Cc1ccc2c(CNCc3ccco3)cc(=O)oc2c1,13µM*,2%,24µM*,?,?,?
O=C(Nc1nc(-c2cccs2)cs1)c1cc2ccccc2oc1=O,11%,-2%,2.7µM*,23%,?,5%
CCC(=O)Nc1cc(-c2nc3ccccc3s2)c(Cl)cc1Cl,6%,/,-4%,/,/,/
CCN(CC)c1ccc(NC(=O)c2ccccc2OCC(=O)OC)cc1,12%,1%,21µM*,17%,19%,-1%
CCN1CCN(Cc2c(O)ccc3oc(C)c(C(=O)Nc4ccc(OC)cc4)c23)CC1,6%,/,-2%,/,/,/
COc1ccc(CNC(=O)C2CCN(S(=O)(=O)c3ccc4c(c3)CCCN4C(C)=O)CC2)cc1,/,/,1%,/,/,/
O=C(Nc1ccc2c(c1)OCCO2)c1coc2ccccc2c1=O,9%,8.9µM*,0.76µM*,-1%,10%,?
CCOc1ccc(NC(=O)CCC(=O)NNC(=O)c2ccco2)cc1,-4%,1%,-8%,-4%,-1%,-1%
O=C(O)c1ccccc1SCC(=O)N1CCc2ccccc21,27%,1%,21µM*,?,?,14%
COc1ccccc1N(CC(=O)Nc1cc(S(=O)(=O)N(C)C)ccc1C)S(=O)(=O)c1cccs1,/,/,/,/,/,-4%
CC(C)CC(C(=O)O)N1C(=O)C2C3C=CC(C2C1=O)C1C(=O)N(C(CC(C)C)C(=O)O)C(=O)C31 (stereo unspecified),/,/,0%,-2%,0%,2%
O=C(CSCc1cc(=O)n2ccsc2n1)Nc1ccc(F)cc1,/,/,1%,-7%,3%,-1%
Cc1nc(-c2ccccn2)nc(N(C)c2ccccc2)c1Cl,/,/,15µM*,-1%,-2%,-9%
COC(=O)N/N=C/c1cc(C)n(-c2ccccc2)c1C,-1%[1.84 µM],-1%,8.5µM*,25%,?,?
COC(=O)c1ccccc1-c1ccc(/C=C2\C(=O)N(c3ccccc3)N=C2c2ccccc2)o1,-3%,-4%,-8%,2%,1%,0%
COc1ccccc1-c1nnc(NC(=O)CSc2nncn2C)s1,11µM*,-2%,0.76µM*,?,?,6%
COc1c(C)cccc1C(=O)Nc1ccc(CN2CCOCC2)cc1,16µM*,-1%,17µM*,3.2µM*,2.5µM*,?
CC(C)SCCCOc1ccc(C(C)(C)C)cc1,9%,6%,19µM*,0%,-2%,8%
C#C[C@]1(O)CC[C@H]2C3CCC4=Cc5oncc5CC4(C)C3CCC21C (stereo partly specified),-8%,1%,/,/,/,/
C1CN(CCN2CCOCC2)CCN1,/,/,0%,2%,3%,0%
SMILES,SMN2 splice up,Luc counter,FLuc modulator,NPC1 promoter act,Rab9 prom act,ELG1 genotoxic
Cc1cc2nc(-c3cccnc3SCC(=O)NC3CC3)[nH]c2cc1C,16µM*,?,2.7µM*,?,?,?
COc1cccc(CNC(=O)Cn2c(=O)ccc3cc(S(=O)(=O)N4CCC(C)CC4)ccc32)c1,/,/,-2%,/,/,/
CC1(C(=O)Nc2nc3ccccc3s2)CC1(Br)Br (stereo unspecified),/,/,21µM*,?,?,?
CC(C)(C)c1nc(NC(=O)Nc2ccccc2)sc1Br,-3%,0%,19µM*,28%,?,-5%
Oc1c(Br)cc(/C=N/Nc2ccc(Cl)nn2)cc1Br,/,/,-5%,0%,-6%,-1%
Cc1ccc(-c2cc(C(=O)OCC(=O)N(C)c3c(N)n(Cc4ccccc4)c(=O)[nH]c3=O)c3ccccc3n2)o1,/,/,2.4µM*,8%,19%,?
CCOc1ccc(C(=O)Nc2cc(-c3ccccc3)no2)cc1,?,/,1.5µM*,/,/,/
Cc1nc(N)sc1C(=O)Nc1ccccc1,28%,-26%,?,?,?,?
COC(=O)c1c(NC(=O)c2cccs2)sc2c1CCC(C)C2 (stereo unspecified),15%,1%,11µM*,?,?,15%
NC(=O)c1ccc(-c2ccc(Br)cc2)o1,3%,-2%,19µM*,7%,8%,?
Cc1cc(OCC(=O)OCC(=O)N2CC(C)CC(C)C2)ccc1Cl (stereo unspecified),/,/,1%,-3%,0%,0%
C[C@@H]1CCCCCCCCC(=O)OCCN1C(=O)OC(C)(C)C,/,/,3%,-2%,-2%,0%
O=C(CSc1nc2ccccc2nc1SCC(=O)N1CCOCC1)N1CCOCC1,1%,0%,-2%,-1%,-2%,-7%
O=C1c2ccccc2C(=O)c2c(Nc3ccc(CCO)cc3)ccc(O)c21,/,/,?,?,?,-8%
COc1ccc(CCn2c(O)cc3nn(-c4nc5ccccc5s4)c(=O)c-3c2C)cc1,/,/,9.5µM*,2.8µM*,?,14%
Cc1ccc(C)c(OCCC(=O)OCC(=O)NC(=O)NC2CCCC2)c1,/,/,1%,-1%,-9%,2%
CCOC(=O)c1ccc(-c2ccc(/C=N/NC(=O)c3cncc(Br)c3)o2)cc1,/,/,2%,1.3µM*,0.71µM*,?
CCCC(=O)N(c1ccc2oc(-c3ccccc3)c(C(=O)OCC)c2c1)S(=O)(=O)c1ccc(C)cc1,16%,/,0%,/,/,/
COc1ccc(CC(=O)N/N=C/c2ccc(Cl)s2)cc1OC,/,/,-16%,0%,-1%[1.84 µM],-10%
O=C(Nc1ccc(C(=O)N2CCOCC2)cc1)Nc1cccc(Cl)c1,?,-9%,15µM*,?,30%,-1%
O=C(CSc1nnc(-c2ccccc2F)o1)N1CCc2ccccc21,2%,/,1%,/,/,/
CCOC(=O)c1cn[nH]c1NC(=S)Nc1ccc(Cl)cc1,/,/,0.38µM*,0.32µM*,0.32µM*,?
CCOc1cccc(C(=O)Nc2ccc3ccccc3c2)c1,/,/,0.48µM*,2.2µM*,0.56µM*,0.46µM*
O=C(OCC(=O)c1c[nH]c2ccccc12)c1ccco1,1%,-3%,9.5µM*,7%,8%,16µM*
CCCOc1ccc(C(=O)Nc2ccc(NC(=O)c3cccs3)cc2)cc1,/,/,-3%,1%,12%,5%
O=C(O)c1ccccc1C(=O)c1cccs1,-1%,-4%,3%,1%,-4%,-1%
